Screening data (PubChem)
Shown are actives, neighbours in structure and some others; about 6.2% of the full set was active somewhere.
FMDV antiviral = High Throughput Screening for Foot and Mouth Disease Virus Antivirals. actives 1.2% (n = 410,000). FMDV antiviral cell-based qHTS. AID 1159524, 2015. Potency, µM (top dose mostly 57.9 µM), without a hit: top-dose activity change, negative = inhibition, hits mostly inhibitors; calls by dose curve; tested in HEK293T cells; further: read-out not given here; potency means the concentration at half of the fitted maximal effect; nearly all actives have a fitted effect of over 45% in size
Lassa entry inh = qHTS for Inhibitors of binding or entry into cells for Lassa Virus. actives 1.2% (n = 300,000). Lassa virus pseudotype entry inhibition, cell reporter. AID 540256, 2011. Potency, µM (doses to about 37.9 µM), without a hit: at the highest dose activity change, negative = inhibition, actives largely listed as inhibitors; calls by dose curve; tested in HEK293 cells; further: potency means the concentration at half of the fitted maximal effect; nearly all actives have a fitted effect of over 50% in size
HCMV inh = qHTS Assay for inhibitors of the human cytomegalovirus (HCMV); HFF cells, HCMV-luciferase reporter, 72 h; hits give low values; activity change, negative = inhibition, % at 57.5 µM; actives 4.5% (n = 410,000); in the data active means activity change below about -60%; inconclusive means no clear call, values can overlap the other calls; inactive means above about -39%
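Screen run at 2 compound doses on HFFs infected with reporter HCMV, MOI 1 PFU/cell. Luciferase activity from cell lysates at 72 h post infection gave inhibition relative to buffer-only and Salinomycin wells.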
MARV entry inh = qHTS for inhibitors of binding or entry into cells for Marburg Virus. Marburg virus pseudotyped entry inhibition, cell reporter. Potency, µM (top dose mostly 37.8 µM), for inactives: top-dose activity change, negative = inhibition, most hits filed as inhibitors. actives 1.8% (n = 300,000); calls by dose curve; tested in HEK293 cells; further: potency means the concentration at half of the fitted maximal effect
* marks the source's active call; other numbers are inactive results; ? = inconclusive; / = not tested or not shown; + = active, no number; [ ] = another dose, or the depositor's remark. On the % scale 0 is the no-effect control and ±100 the full control effect.

SMILES	FMDV antiviral	Lassa entry inh	HCMV inh	MARV entry inh
COCCn1c(-c2cc(OC)c(OC)c(OC)c2)nc2oc3ccccc3c(=O)c2c1=O	0%	5.8µM*	-65*	?
O=C1/C(=C/c2cccnc2)SC(=S)N1CCc1ccccc1	30%	/	-71*	/
CC(=O)Nc1cccc(C(=O)/C=C/c2ccc(F)cc2)c1	?	?	-99*	?
O=C(NCCC1=CCCCC1)c1ccc2c(c1)N(Cc1ccc(Cl)cc1)C(=O)c1ccccc1S2(=O)=O	12%	?	31	11µM*
COc1ccccc1CNC(=O)N1CCN(S(=O)(=O)c2ccc(Cl)cc2)CC1	-10%	-7%	-15	0%
CCCOC(=O)c1ccc(Oc2cn[nH]c2-c2ccc(OCC)cc2O)cc1	?	7.9µM*	70	?
COc1ccc(Nc2nc(NCc3ccco3)nc(N/N=C/c3ccc(O)cc3)n2)cc1	-9%	-3%	-61*	?
CCOc1ccc(NC(=O)c2c(NC(=O)c3ccco3)sc3c2CCC(C(C)(C)C)C3)cc1 (stereo not given)	14%	1%[46.1 µM]	-8	25%[46.1 µM]
CN(C)c1ccc(CNc2nc(-c3ccco3)nn2S(=O)(=O)c2ccc(Cl)cc2)cc1	25%	3%[46.1 µM]	76	?
O=C(Nc1cccc(Cl)c1)N1CC2CCCN2c2ccccc21 (stereo not given)	-25%	?	20	/
Cc1cccc(/C(N)=N/OC(=O)N2CCOCC2)c1	/	16µM*	-74*	23µM*
CC(=O)c1ccc(N2CCN(C(=O)/C=C/c3ccc(S(=O)(=O)NCc4ccco4)cc3)CC2)cc1	?	?	-66*	?
CCO[C@H](c1cc(OC)cc([N+](=O)[O-])c1OC)[C@H](C)[C@@H](OC)[C@H](C)C=CCC(=O)OC	/	/	/	1%[14.2 µM]
COc1ccc(CN2C(=O)C(CC(=O)NC3CCCC3)CC(C(=O)N(C(C)C)C(C)C)=C2C)cc1 (stereo not given)	-4%	/	-12	/
CC1=C(C#N)C(c2ccccc2)C2=C(N1)c1ccccc1C2=O (stereo not given)	?	?	-71*	?
Cc1cc(/C=N/n2cnnc2)c(C)n1-c1ccc(OCc2ccc(Cl)cc2)cc1	?	?	-92*	?
COc1ccc(CCNC(=O)CSc2ccc(-c3ccco3)nn2)cc1OC	4%	?	-63*	?
O=C(Nc1nnc2n1CCS2)c1cc(C(F)(F)F)cc(C(F)(F)F)c1	-26%	?	22	/
Cc1cccc(C)c1OCCn1nc(C(=O)O)c2ccccc2c1=O	?	6.3µM*	-27	10µM*
CCOC(=O)C1CCCN(S(=O)(=O)c2cc3c4c(c2)CC(=O)N4CCC3)C1 (stereo not given)	-16%	?	-13	/
O=C(OCC1CCCO1)c1ccc2c(c1)N(Cc1cccc(Cl)c1)C(=O)c1ccccc1S2(=O)=O (stereo not given)	-14%	-6%[46.1 µM]	13	/
CCOc1ccccc1NC(=O)CSc1n[nH]c(=O)n1-c1ccccc1	-22%	/	19	/
CCc1ccc(C2NC(=O)c3[nH]nc(-c4cccc(OC)c4)c32)cc1 (stereo not given)	-23%	-5%[46.1 µM]	27	?
Cc1csc(=Nc2c(C)n(C)n(-c3ccccc3)c2=O)n1Cc1ccccc1	-8%	-6%	-14	6%
O=C(Nc1ccccc1N1CCOCC1)c1ccc([N+](=O)[O-])cc1	-3%	-15%	-101*	9%
SMILES	FMDV antiviral	Lassa entry inh	HCMV inh	MARV entry inh
COc1cc(N2C(=O)C=CC2=O)ccc1N1C(=O)C=CC1=O	32µM*	?	-76*	?
COC(=O)c1cc(CNC(=O)c2ccccn2)cc(NC(=O)c2ccccc2OC)c1	-8%	/	/	/
O=C(NCCCl)Nc1cccc(Br)c1	30%	11%[46.1 µM]	13	13%[46.1 µM]
CCC12CCC3c4ccc(O)cc4CCC3C1CC(O)C2O (stereo not given)	-10%	-29%	14	3%
COc1ccc(-c2cc(C#N)nc(Oc3ccc(Cl)cc3)n2)cc1	-27%	?	-33	?
Nc1nc(OCc2ccccc2)c2[nH]cnc2n1	-20%	?	-73*	?
CCOC(=O)N1CCC(NC(=O)c2cnn(-c3ccc(F)cc3F)c2C2CCN(C(=O)OC(C)(C)C)CC2)CC1	-9%	?	+	/
CC1=C(C(=O)OCc2ccccc2)C(c2ccccc2Cl)NC(=O)N1C (stereo not given)	18µM*	-16%	-20	0%
Cc1cc(C)cc(NC(=S)/C(=C(\[O-])c2ccc(Cl)cc2Cl)[n+]2ccccc2)c1	9%	/	5	/
CCCN(CCC)S(=O)(=O)c1ccc(C(=O)Nc2cccc(-c3nc4ccccc4[nH]3)c2)cc1	?	?	-88*	/
CCOc1ccc(C2NC(=O)c3n[nH]c(C)c32)cc1 (stereo not given)	-13%	/	-10	/
COc1ccc(-c2nc(CN3CCC(C(=O)NCCCN4CCN(c5ccccc5F)CC4)CC3)c(C)o2)cc1OC	-34%	?	-104*	4.5µM*
Cc1nc(-c2ccccc2)sc1-c1nc(-c2ccncc2)ncc1S(=O)(=O)c1ccccc1	?	?	-82*	4.5µM*
COC(=O)c1c(C)[nH]c(C(=O)/C=C/c2ccccc2)c1C	-15%	-2%	-4	?
CCOC(=O)C1CCN(S(=O)(=O)c2c(Cl)ccc3nonc23)CC1	/	/	-113*	/
CN(C)c1ccc(C=C2C=C(c3ccccc3)OC2=O)cc1	28%	/	-37	/
Cc1cccc(-n2ncc3c2CCCC3NC(=O)Cc2c(C)noc2C)c1C (stereo not given)	-22%	/	?	/
O=C1C(c2ccc(F)cc2)N(CCc2ccc(Cl)cc2)C(=O)CN1C1CCCCC1 (stereo not given)	-21%	26%[46.1 µM]	?	/
Cn1c(-c2ccc(C(C)(C)C)cc2)n[nH]c1=S	29%	?	39	-21%
COc1cccc(C(=O)NC2CCCc3c2cnn3-c2cc(C)cc(C)c2)c1 (stereo not given)	-11%	?	?	?
O=[N+]([O-])c1ccc(Sc2nc3ccccc3o2)c([N+](=O)[O-])c1	35µM*	-27%[14.3 µM]	-107*	16µM*
COc1cc(C(=O)Nc2cccc(-c3nc4ccccc4o3)c2C)cc(OC)c1OC	-12%	20%	4	10%
Cc1ccc(S(=O)(=O)N2CCC(c3nnc(-c4cccc(C)c4)o3)CC2)cc1	3%	-23%[46.1 µM]	-92*	-4%[46.1 µM]
Cc1ccccc1-n1c(=O)c(C#N)cc2c(=O)n3ccccc3nc21	-18%	8%	-24	-3%
Cc1cccc(S(=O)(=O)c2c(N)n(/N=C/c3cccnc3)c3nc4ccccc4nc23)c1	/	-27%	?	?
SMILES	FMDV antiviral	Lassa entry inh	HCMV inh	MARV entry inh
O=S1(=O)NC[C@]23C[C@H](c4ccc(F)cc4)[C@@H](C[C@@H]21)O3	18%	/	-102*	/
CS(=O)(=O)N1CCC[C@@]2(CCN(C(c3ccccc3)c3ccccc3)C2)C1	-9%	/	/	/
CCCOc1ccc(NC(=O)CC2C(=O)N(CC)C(=S)N2CCCN2CCN(Cc3ccccc3)CC2)cc1 (stereo not given)	4%	?	-84*	?
COc1ccc(-c2cc(C(F)(F)F)nc(S(=O)(=O)CCC(=O)N3CCOCC3)n2)cc1	-11%	?	96	?
CC(=O)N1c2ccc(S(=O)(=O)NCCC(=O)NCCc3ccc(C)cc3)cc2CC1C (stereo not given)	-28%	/	0	/
COc1cccc(C(=O)Nc2cc(NC(=O)c3cccs3)ccc2C)c1	16%	/	-75*	/
O=C(NCc1ccccc1Cl)C(=O)NCC(c1cccs1)S(=O)(=O)c1cccs1 (stereo not given)	-19%	?	-62*	/
Cc1c(C(=O)N2CCCCC2)sc2ncnc(NCCN(C)C)c12	10%	/	/	/
CCc1ccc(N2C=C(C(=O)OC)C(c3cccc4ccccc34)C(C#N)=C2N)cc1 (stereo not given)	47%	/	-101*	/
COc1ccc(NC(=O)C2Cc3cccc(OC)c3O/C2=N\O)cc1 (stereo not given)	-1%	/	-29	/
CCCCCCCCCCOC(=O)Cn1c(COc2cccc(C)c2)[n+](C)c2ccccc21	20µM*	-17%[46.1 µM]	-37	?
